# DAGLB inhibitor – blocks human DAGLB lipase activity. hit rate 0.059% among 340,000. Q8NCG7. HEK293T DAGLB membrane lysate, EnzChek fluorogenic substrate. inhibition, % at 5.17 µM. AID 504411; in the data active means inhibition above about 34%;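 further: 0% = enzyme with vehicle and 100% = wells lacking enzyme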
# Target sequence (Q8NCG7 whole entry, looked up): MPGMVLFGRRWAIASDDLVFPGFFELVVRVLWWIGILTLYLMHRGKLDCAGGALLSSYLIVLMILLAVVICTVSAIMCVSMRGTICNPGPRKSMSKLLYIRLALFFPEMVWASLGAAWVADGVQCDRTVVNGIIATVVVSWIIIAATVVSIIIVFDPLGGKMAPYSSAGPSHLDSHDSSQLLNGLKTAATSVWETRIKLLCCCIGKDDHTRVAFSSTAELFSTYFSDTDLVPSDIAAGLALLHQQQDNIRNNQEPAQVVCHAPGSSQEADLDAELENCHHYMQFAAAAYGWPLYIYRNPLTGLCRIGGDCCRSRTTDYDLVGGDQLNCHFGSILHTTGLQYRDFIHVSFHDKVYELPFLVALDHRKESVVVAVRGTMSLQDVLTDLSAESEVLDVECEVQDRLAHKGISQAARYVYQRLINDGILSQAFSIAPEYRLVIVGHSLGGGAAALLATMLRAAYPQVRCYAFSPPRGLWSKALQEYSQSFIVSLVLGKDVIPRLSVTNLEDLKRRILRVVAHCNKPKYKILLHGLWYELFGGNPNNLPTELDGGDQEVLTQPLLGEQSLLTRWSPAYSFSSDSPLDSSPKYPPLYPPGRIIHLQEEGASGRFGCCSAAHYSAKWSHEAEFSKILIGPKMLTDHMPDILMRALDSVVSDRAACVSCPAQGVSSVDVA
# NadD inh – inhibitors of Staphylococcus aureus NadD; purified NadD enzyme, colorimetric absorbance read-out; inhibition, % at 20 µM; hit rate 0.78% among 360,000; AID 602399; in the data active means inhibition above about 26%
# Neddylation inh – inhibitors of human cullin neddylation | inhibition, % at 25 µM | hit rate 0.58% among 360,000 | TR-FRET cullin neddylation, biochemical | P61081+Q13564; in the data active means inhibition above about 36%
# ARNT TACC3 PPI – ARNT/TACC3 interaction disruption. Q9Y6A5. AlphaScreen His-ARNT PAS-B/GST-TACC3 binding, luminescence; TACC3 fragment carries E629A point mutation. inhibition, % at 9.99 µM. hit rate 0.66% among 390,000. AID 623870;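 active means mean inhibition of replicates at least 50% and at least half of replicates each reaching 50%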;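 further: 0% = complete ARNT plus TACC3 wells and 100% = ARNT alone without TACC3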
# sPLA2-III inh – Blocks human group III sPLA2 activity; Q9NZ20; QFRET BODIPY PC-A2 liposome hydrolysis, fluorescence; inhibition, % at 12.2 µM; hit rate 0.56% among 370,000;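 active means inhibition above mean plus 3 SD of compounds lying within the high and low control bounds, cut at about 19% in these data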;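 further: 0% = median of test compound wells and 100% = no enzyme DMSO wells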
# AlphaScreen ctr – counter-screen for ARNT/TACC3 inhibitors: AlphaScreen artifacts | shares compounds with ARNT TACC3 PPI | hit rate 50% among 1,200 | His-ARNT PASB-GST AlphaScreen artifact counter-screen, luminescence | AC50, µM (series often up to 68 µM), for inactives: at the highest dose activity change, negative = signal decrease;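 active means every separate test run was called active for a drop in luminescence, with AC50 within twice the top valid dose, actives reach about 71 µM in these data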
# Active calls of the source: *; · = not tested or not shown; + = active, no number; [ ] = dose if it differs, or a comment. An excerpt weighted towards active compounds, which were near 2% of everything screened.
SMILES,DAGLB inhibitor,NadD inh,Neddylation inh,ARNT TACC3 PPI,sPLA2-III inh,AlphaScreen ctr
CCN(CC)CCCNc1nc2ccccc2c2[nH]c3ccc(OC)cc3c12,1,-3,·,57*,-4,-34%
COCC(=O)N[C@@H]1C=C[C@H](CC(=O)NCc2ccccc2OC)O[C@@H]1CO,·,·,·,-8,·,·
O=C(N/N=C/c1cc(Cl)cc(Cl)c1O)c1ccncc1,-1,-5,-7,54*,-19,34µM*
CC(C)NC(=O)N(C)C[C@H]1OCCCC[C@H](C)Oc2ccc(NC(=O)Cc3ccccc3)cc2C(=O)N([C@H](C)CO)C[C@H]1C,·,·,·,106*,·,-3%[42 µM]
COc1ccc(NC(=O)N[C@H]2CC[C@@H](CCn3cc(-c4ccccn4)nn3)O[C@H]2CO)cc1,·,·,·,65*,·,40µM*
Cc1ccc(/C=N/NC(=S)N2CCOCC2)cc1,-4,6,-1,45*,-4,-31%
C[C@H]1CN([C@@H](C)CO)C(=O)c2cccc(NC(=O)Nc3cccc4ccccc34)c2O[C@@H]1CN(C)S(=O)(=O)c1ccc(Cl)cc1,·,·,·,53*,·,25µM*
C[C@H](CO)N1C[C@H](C)[C@H](CN(C)C)Oc2ncc(-c3cccc(F)c3)cc2C1=O,·,·,·,-3,·,·
O=C(N/N=C/c1ccco1)c1cc(-c2ccccc2)nc2ccccc12,-2,4,-16,-3,-3,·
C/C=C/c1cnc2c(c1)C(=O)N([C@@H](C)CO)C[C@@H](C)[C@H](CN(C)C(=O)Nc1ccc(OC)cc1)O2,·,·,·,2,·,·
COc1ccc(/C=N/Nc2nc(-c3cccnc3)nc3ccccc23)cc1OC,0,-2,22,0,-7,·
O=C(NCCN1CCCCC1)c1cc(-c2ccccc2)on1,·,·,·,·,·,5%[38 µM]
O=C(Nc1nc(-c2ccccn2)cs1)C12CC3CC(CC(O)(C3)C1)C2,0,1,-2,71*,-3,62µM*
COc1ccc2oc(C(=O)NC(C)c3ccccn3)c(C)c2c1 (configuration not stated),-4,2,·,2,-1,·
Cc1cccc(NC(=O)c2cc(-c3ccccc3)on2)n1,·,·,·,·,·,3%[38 µM]
CCO[C@@H]1OC(C(=O)N2CCN(Cc3ccccc3)CC2)=C[C@H](c2ccc3c(c2)OCO3)[C@H]1CCCO,·,·,·,19,·,·
CNc1nc(-c2ccccn2)nnc1-c1ccccc1,0,7,-7,64*,2,3µM*
CCC(C)c1c(N)n(S(=O)(=O)c2ccc(C)cc2)oc1=O (configuration not stated),0,-3,0,61*,2,35µM*
O=C(O)c1ccccc1N=Nc1c(O)[nH]c2ccc([N+](=O)[O-])cc12,8,6,-37,47*,·,·
O=C(CCN1CCCCC1)NCC[C@@H]1CC[C@H](NC(=O)c2ccc(F)cc2)[C@@H](CO)O1,·,·,·,-13,·,·
COc1ccccc1C(CCNCc1ccc(N(C)C)cc1)c1ccc(OC(C)C)cc1 (configuration not stated),-1,6,6,+,-13,7.7µM*
C[C@@H]1CN([C@H](C)CO)S(=O)(=O)c2ccc(C#CC3CC3)cc2O[C@H]1CN(C)C(=O)c1ccccn1,·,·,·,-9,·,·
CC(C)NC(=O)N[C@H]1CC[C@@H](CCNS(=O)(=O)Cc2ccccc2)O[C@@H]1CO,·,·,·,-16,·,·
NC(=S)N=Nc1c(O)n(CC(=O)Nc2ccccc2)c2ccccc12,2,5,0,-23,10,·
Cc1ccc([C@@H]2CC=C(C(=O)O)[C@H](c3ccc(C(C)(C)C)cc3)N2S(=O)(=O)c2ccc(C)cc2)cc1,14,21,1,·,-36,·
SMILES,DAGLB inhibitor,NadD inh,Neddylation inh,ARNT TACC3 PPI,sPLA2-III inh,AlphaScreen ctr
O=C(C[C@H]1C=C[C@H](NS(=O)(=O)c2ccc(F)cc2)[C@H](CO)O1)N1CCN(c2ccccc2)CC1,·,·,·,52*,·,0%[38 µM]
C[C@@H]1CCCCO[C@@H](CN(C)S(=O)(=O)c2ccc(F)cc2)[C@H](C)CN([C@H](C)CO)C(=O)c2cc(NC(=O)Nc3ccc4c(c3)OCO4)ccc2O1,·,·,·,28,·,·
CCCN1C[C@@H](C)[C@@H](OC)CN(C)C(=O)c2cc(NC(=O)Nc3c(C)noc3C)ccc2OC[C@@H]1C,·,·,·,-12,·,·
O=C(CCN1C(=O)c2cccnc2C1=O)NC1CCCCCC1,0,-1,0,59*,-2,-13%
Cc1onc(-c2ccccc2)c1C(=O)NC(=S)NNC(=O)c1ccc(O)cc1,1,0,6,21,9,·
C[C@@H]1CN([C@H](C)CO)C(=O)c2cc(NC(=O)Cc3ccccc3)ccc2O[C@@H](C)CCCCO[C@H]1CN(C)C(=O)NC1CCCCC1,·,·,·,0,·,·
COc1ccc(NC(=O)Nc2ccc3c(c2)[C@H]2C[C@H](CC(=O)NCc4ccncc4)O[C@@H](CO)[C@H]2O3)cc1,·,·,·,6,·,·
O=C(C[C@H]1C[C@@H]2c3cc(NC(=O)c4cccnc4)ccc3O[C@@H]2[C@H](CO)O1)NCc1cccnc1,·,·,·,-2,·,·
O=C(N[C@H]1CC[C@H](CCn2cc(-c3ccccn3)nn2)O[C@@H]1CO)c1ccc(F)cc1,·,·,·,59*,·,59µM*
COC(=O)c1[nH]c2ccc(C)cc2c1NC(=O)c1ccccc1[N+](=O)[O-],0,-3,-19,54*,-5,-6%
COc1ccccc1C(=O)N1CCN(c2ccc(N3CCOCC3)nn2)CC1,0,-3,·,-2,13,·
CN1CCN(C(=O)c2cccc(-c3cc(O)c4ncccc4c3)c2)CC1,7,0,-2,75*,-9,17µM*
CCOc1ccccc1/C=N/NC(=O)c1cccc(S(=O)(=O)N(CC)CC)c1,-1,-2,6,-8,-1,·
C[C@H](CO)N1C[C@H](C)[C@@H](CN(C)C(=O)Nc2ccc3c(c2)OCO3)Oc2ccc(NC(=O)CCN3CCOCC3)cc2CC1=O,·,·,·,50*,·,-14%[42 µM]
CC1=C(SCc2ccccc2)C(=O)c2ccccc2C1=O,-7,14,-14,24*,-6,55µM*
C[C@H](CO)N1C[C@H](C)[C@@H](CN(C)C(=O)Nc2ccc(F)cc2)Oc2ccc(NS(=O)(=O)c3ccccc3)cc2CC1=O,·,·,·,-21,·,·
Cc1[nH][nH]c(=O)c1C(c1ccc(-c2ccc(C(=O)O)cc2)o1)c1c(C)[nH][nH]c1=O,-3,-3,-5,72*,0,-11%
COc1ccc(/C=C/C(=O)NC(=S)NNC(=O)c2cccs2)cc1,6,6,6,4,8,·
O=C(O)C1CCCCC1C(=O)NCCCn1ccnc1 (configuration not stated),-2,8,9,67*,·,-6%
CCOc1ccc(CCN2C(=S)N([C@@H](Cc3ccc(O)cc3)CN3CCC[C@@H]3CN3C(=S)NC[C@@H]3Cc3ccccc3)C[C@@H]2Cc2ccccc2)cc1,·,27,-5,·,11,·
O=C(NCC[C@@H]1CC[C@@H](NS(=O)(=O)c2ccc(F)cc2)[C@@H](CO)O1)Nc1ccc(F)cc1,·,·,·,-5,·,·
COCC(=O)N1C[C@H](C)[C@H](OC)CN(C)C(=O)c2ccc(NC(=O)c3ccc(OC)cc3)cc2OC[C@@H]1C,·,·,·,-4,·,·
C[C@H]1CN([C@@H](C)CO)C(=O)c2cc(C#Cc3ccncc3)cnc2O[C@@H]1CN(C)CC1CCCCC1,·,·,·,-16,·,·
CCOc1ccc2c(c1)c(N=NC(=N)N)c(O)n2C,1,-4,-22,36*,8,-25%
O=C(Nc1nc(-c2ccccn2)cs1)c1ccc(F)c(S(=O)(=O)N2CCOCC2)c1,2,21,-29,68*,-7,9µM*
CCN1C(=O)/C(=C/C=C2\C=CN(CC)c3ccccc32)SC1=S,5,15,-10,19,13,·

# Screening data: PubChem BioAssay, several laboratories
